# Assay results published in PubChem BioAssay (Tox21).
# Results filed as inconclusive are left out. A number with no mark means an inactive call. The call rests on the fitted dose curve.
# Target: D(2) dopamine receptor (Homo sapiens) (UniProt P14416)
# Assay: Dopamine D2 receptor (DRD2) small molecule agonists, cell-based qHTS assay (AID 1963594); further: nearly all actives have a fitted effect of over 35% in size
# Details: HEK293-DRD2 cAMP HTRF, agonist mode, 30 min; series mostly up to 92.4 µM; activation: at the top concentration
# Excerpt: National Center for Advancing Translational Sciences [NCATS]
# Division of Preclinical Innovation [DPI]
# U.S. Environmental Protection Agency [EPA]
# National Institutes of Environmental Health Sciences [NIEHS]
# National Toxicology Program [NTP]
# U.S. Food and Drug Administration [FDA]
# DRD2 is the D2 subtype of the dopamine receptor, which is coupled to Gi subtype of G protein-coupled receptor. This G protein-coupled receptor inhibits adenylyl cyclase activity. The DRD2-HEK293 cell line stably expressing D2 dopamine receptor can be used for screening agonists and antagonists of interactions between D2 and its ligands. The Hek293-DRD2 cAMP assay is based on HTRF technology. It measures changes of cAMP accumulation in response to Gi coupled GPCR activation or inhibition.
# Tox21 Assay Protocol Summary:
# DRD2-Hek293 cells were dispensed at 600 cells/3uL/well in 1536-well white plates using a Multidrop Dispenser. After the assay plates were incubated at a 37 C/5% CO2 incubator for 24 h, 1 uL of Ro20-1724 at final concentration of 0.1 mM was transferred to the assay plate by a Flying Reagent Dispenser. Following Ro20-1724 addition, 23 nL of compound dissolved in DMSO, positive controls or DMSO only was added to the assay plates via Wako pintool station. The assay plates were incubated at room temperature for 10 min. Next, 1 uL of NKH477 at 200nM was added into the plates. After the assay plates were incubated at room temperature for an additional 30 min, 2.5 ul/well of cAMP-d2 and 2.5 ul/well of anti-cAMP-cryptate were added respectively into the assay plates using a Flying Reagent Dispenser. The plates were incubated at room temperature for 1 h. The fluorescence intensity in the plates was measured at 340 nm excitation and 665 & 620 nm emission by an Envision plate reader.
# On the % scale 0 is the no-effect control and ±100 the full control effect.
# Chain of D(2) dopamine receptor (Homo sapiens) (P14416 whole entry, looked up): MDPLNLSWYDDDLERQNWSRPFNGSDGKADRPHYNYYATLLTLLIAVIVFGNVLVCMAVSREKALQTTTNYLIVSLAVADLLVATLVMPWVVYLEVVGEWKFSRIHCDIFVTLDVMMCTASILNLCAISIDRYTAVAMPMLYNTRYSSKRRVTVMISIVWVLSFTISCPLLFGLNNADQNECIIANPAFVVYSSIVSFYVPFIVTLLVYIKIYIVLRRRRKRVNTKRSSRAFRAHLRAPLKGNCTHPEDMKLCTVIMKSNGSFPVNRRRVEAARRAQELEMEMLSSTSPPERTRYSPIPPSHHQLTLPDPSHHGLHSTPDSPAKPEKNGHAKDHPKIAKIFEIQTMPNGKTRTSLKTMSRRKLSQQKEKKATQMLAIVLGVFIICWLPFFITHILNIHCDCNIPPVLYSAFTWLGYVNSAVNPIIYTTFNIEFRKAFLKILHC
row,Structure (SMILES),activation
1,CN[C@@H]1[C@H](O)[C@H](NC)[C@H]2O[C@@]3(O)C(=O)C[C@@H](C)O[C@H]3O[C@@H]2[C@H]1O,-1.14% [at 42.5 µM]
2,CC(=O)O[C@H]1C[C@@H]2CC[C@@H]3[C@H](CC[C@@]4(C)[C@H]3C[C@H]([N+]3(C)CCCCC3)[C@@H]4OC(C)=O)[C@@]2(C)C[C@@H]1N1CCCCC1,-5.83% [at 42.5 µM]
3,N[C@@H](COP(=O)(O)O)C(=O)O,-3.09% [at 19 µM]
4,C=COCCCCO,3.55%
5,N#CCc1ccccc1[N+](=O)[O-],0.0756%
6,CCc1cc(Cl)c(OC)c(C(=O)NC[C@@H]2CCCN2CC)c1O,-2.39% [at 42.5 µM]
7,CCC(C=O)CC,0.605%
8,O=S(=O)(O)c1ccc(O)c2ncccc12,-2.68%
9,O=C(C(Cl)Cl)N1CCOC12CCCCC2,-3.05%
10,CCC(=O)C(=O)CC,0.0019%
11,COC(=O)c1cc(C(=O)OC)cc(S(=O)(=O)O)c1,-0.821%
12,C=CC(C)(C)O,-2.55%
13,[O]=[Mo](=[O])=[O],-0.0356% [at 19 µM]
14,C[Si]1(C)N[Si](C)(C)N[Si](C)(C)N1,1.89%
15,Brc1c2ccccc2cc2ccccc12,-5.79%
16,CN1C(=O)CC(c2ccccc2)C1=O (stereo not given),5.65% [at 42.5 µM]
17,C=C(C)C(=O)OCCCCCCCCCCOC(=O)C(=C)C,-0.354%
18,CC(=O)CC(C)C,0.568%
19,C=CCn1c(=O)n([C@@H]2O[C@H](CO)[C@@H](O)[C@H]2O)c2nc(N)[nH]c(=O)c21,6.55% [at 42.5 µM]
20,O=C(O)CP(=O)(O)O,10.9% [at 42.5 µM]

row,Structure (SMILES),activation
1,CN1CCCCC1CCN1c2ccccc2Sc2ccc(S(C)=O)cc21 (stereo not given),-12.9% [at 42.5 µM]
2,Cc1cc(-n2nc3ccc(Cl)cc3n2)c(O)c(C(C)(C)C)c1,0.613% [at 42.5 µM]
3,O=C(O)c1cc(C(=O)O)c(C(=O)O)cc1C(=O)O,1.81%
4,N[C@H](C(=O)O)[C@@H](O)c1ccc(O)c(O)c1,10.2% [at 42.5 µM]
5,CC(C)NCCCC1(C(N)=O)c2ccccc2-c2ccccc21,-1.85% [at 42.5 µM]
6,CCCCCCCCN(C)CCCCCCCC,-13.4%
7,O=C(CCCl)NCCc1ccccc1,5.89% [at 42.5 µM]
8,OCc1ccccn1,-12.3% [at 42.5 µM]
9,CCCCCCOC(=O)CCCCC,8.39%
10,CCOC(=O)c1ccccc1O,10.6% [at 42.5 µM]
11,CCCCCCCCCCCCCCCCCC#N,1.52%
12,CN(C)CCc1c[nH]c2ccc(CS(=O)(=O)N3CCCC3)cc12,-1.04% [at 42.5 µM]
13,CN1C[C@@H]2C[C@H]1CN2c1cc2c(cc1F)c(=O)c(C(=O)O)cn2C1CC1,2.8% [at 19 µM]
14,CCOC(=O)c1cnc2c(cnn2CC)c1NN=C(C)C,-16.2% [at 42.5 µM]
15,COCCCCCCCCOCCC[Si](C)(O[Si](C)(C)C)O[Si](C)(C)C,-1.36%
16,Cc1ncc([N+](=O)[O-])n1CC(C)O (stereo not given),19.3% [at 42.5 µM]
17,O=C1OC(=O)c2cc([N+](=O)[O-])ccc21,1%
18,CC1=C(/C=C/C(C)=C/C=C/C(C)=C\C(=O)O)C(C)(C)CCC1,-2.38%
19,O=C1c2ccccc2C(=O)C1(O)O,-2.47%
20,Nc1c(CC(=O)O)cccc1C(=O)c1ccc(Br)cc1,-21% [at 42.5 µM]
